From PubChem
VDR inhibitor – blocks the human vitamin D receptor | P11473 | Potency, µM, for the others: max response, negative = inhibition, actives largely listed as inhibitors | VDR-SRC2-3 peptide fluorescence polarization, 2 h | actives 0.93% (n = 400,000); further: on the % scale 0 is the no-effect control and ±100 the full control effect
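Inhibition of the VDR/SRC2-3 peptide interaction is quantified by fluorescence polarization. Compounds (23 nl, pintool) incubate with the reagents for 2 hours at ambient room temperature.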
BAZ2B inh – blocks human BAZ2B | AlphaScreen BAZ2B-H3K14Ac peptide displacement | AID 504333 | actives 4.4% (n = 360,000) | Potency, µM (highest dose often 114 µM), for the others: at the top dose activity change, negative = inhibition, most hits filed as inhibitors; further: on the % scale 0 is the no-effect control and ±100 the full control effect; nearly all actives have a fitted effect of over 60% in size
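AlphaScreen luminescence quantifies BAZ2B engagement of H3K14Ac peptide; the protein and biotinylated peptide are both at 50 nM final, buffer PBS pH 7.4 with 0.01% Tween-20, all steps at room temperature.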
HP1b chromo inh – inhibitors of HP1-beta chromodomain binding to methylated histone tails; actives 0.56% (n = 390,000); AlphaScreen HP1-beta / biotin-H3K9me3 peptide binding; Potency, µM (series often up to 114 µM), for the others: at the top dose activity change, negative = inhibition, actives largely listed as inhibitors; further: nearly all actives have a fitted effect of over 70% in size
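AlphaScreen: HP1-beta (50 nM) preformed 30 min with biotin-H3(1-18)K9me3 peptide (50 nM) in PBS pH 7.4, 0.01% Tween-20. Compound added for 30 min at RT, then streptavidin donor/nickel chelate acceptor beads (10 ug/mL) for 30 min.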
PLK1 PBD inh – blocks phosphopeptide binding to human PLK1 polo-box domain | P53350 | Plk1 PBD binding of FITC phosphopeptide, fluorescence polarization | Potency, µM, for the others: max response, negative = inhibition, hits mostly inhibitors | actives 2.8% (n = 360,000) | AID 720504; further: series mostly up to about 57 µM; on the % scale 0 is the no-effect control and ±100 the full control effect; nearly all actives have a fitted effect of over 65% in size
JMJD2A Tudor inh – blocks the human JMJD2A Tudor domain; AID 504339; O75164; Potency, µM (titrated, usually from 114 µM), without a hit: top-dose activity change, negative = inhibition, usual class: inhibitors; AlphaScreen JMJD2A-Tudor / H3K4me3 peptide binding; actives 4.4% (n = 390,000); further: on the % scale 0 is the no-effect control and ±100 the full control effect; nearly all actives have a fitted effect of over 50% in size
L3MBTL1 inh – inhibitors of human L3MBTL1; Q9Y468; AlphaScreen L3MBTL1–H3K9me1 peptide binding; Potency, µM (titrated, usually from 57.1 µM), inactives show at the highest dose activity, negative = inhibition, actives largely listed as inhibitors; actives 0.66% (n = 230,000); AID 485360; further: on the % scale 0 is the no-effect control and ±100 the full control effect; nearly all actives have a fitted effect of over 60% in size
Target sequence (Q9Y468 whole entry, looked up): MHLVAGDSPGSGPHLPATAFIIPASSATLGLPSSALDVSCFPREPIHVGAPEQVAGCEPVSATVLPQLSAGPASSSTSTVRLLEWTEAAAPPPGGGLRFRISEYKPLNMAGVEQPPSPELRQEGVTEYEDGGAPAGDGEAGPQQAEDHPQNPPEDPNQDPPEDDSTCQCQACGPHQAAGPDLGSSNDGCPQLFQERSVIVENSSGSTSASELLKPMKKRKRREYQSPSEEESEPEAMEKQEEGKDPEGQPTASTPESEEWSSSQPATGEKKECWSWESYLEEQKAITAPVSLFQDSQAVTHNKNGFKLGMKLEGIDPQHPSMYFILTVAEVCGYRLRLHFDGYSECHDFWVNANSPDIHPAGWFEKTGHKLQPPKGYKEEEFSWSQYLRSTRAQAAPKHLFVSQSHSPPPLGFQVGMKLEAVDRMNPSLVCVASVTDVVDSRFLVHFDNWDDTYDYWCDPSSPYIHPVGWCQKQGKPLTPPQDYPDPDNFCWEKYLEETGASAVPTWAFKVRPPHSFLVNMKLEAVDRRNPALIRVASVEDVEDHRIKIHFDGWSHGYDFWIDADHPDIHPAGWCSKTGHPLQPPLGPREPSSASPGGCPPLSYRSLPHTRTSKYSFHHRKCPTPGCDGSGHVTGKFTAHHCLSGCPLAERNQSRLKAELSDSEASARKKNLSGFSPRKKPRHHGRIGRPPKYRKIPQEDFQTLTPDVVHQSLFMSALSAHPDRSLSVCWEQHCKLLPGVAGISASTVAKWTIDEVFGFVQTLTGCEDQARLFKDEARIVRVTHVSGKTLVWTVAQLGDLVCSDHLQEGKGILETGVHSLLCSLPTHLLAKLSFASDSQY
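First, the protein-peptide complex forms for 30 min at room temperature (L3MBTL1 50 nM, biotinylated H3K9me1 peptide 75 nM). Next, compounds are pin-transferred and incubated 30 min. Finally, AlphaScreen beads are added and read after 30 min.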
Active calls of the source: *; ? = inconclusive; / = no result given; [ ] = another dose, or the depositor's remark. An excerpt weighted towards active compounds, which were near 6.9% of everything screened. The call rests on the fitted dose curve; in most records, active means well fitted curve in the direction sought with a large enough effect; inconclusive means small, poorly fitted or top-dose-only effect, or another doubt; inactive means no such curve, though single readings can be large; an effect the other way counts as inactive or inconclusive. Potency means the concentration at half of the fitted maximal effect.

SMILES | VDR inhibitor | BAZ2B inh | HP1b chromo inh | PLK1 PBD inh | JMJD2A Tudor inh | L3MBTL1 inh
O=C1c2ccccc2C(=O)N1c1cccc(Cl)c1 | / | / | / | / | -12.9% | /
Cc1cccc(NC(=O)c2sc3nc4c(cc3c2N)CN(Cc2ccccc2)CC4)c1 | -1.1% | -9.2% | 25.6% | / | 5.4% | /
Cn1nnnc1Sc1ncnc2scc(-c3ccc4c(=O)ccoc4c3)c12 | / | / | / | / | -14.4% | /
CC(=O)N1c2ccc(S(=O)(=O)NCCC(=O)NCc3ccc(N(C)C)cc3)cc2CC1C (stereo not drawn) | ? | ? | 5.0% | 10.6µM* | ? | /
COc1ccc(-c2cn3nc(SCC(=O)Nc4cccc(C)c4C)ccc3n2)cc1 | 10.2% | 4.4% | 30.3%[57 µM] | / | -6.8% | /
COc1ccc(N2C(=O)C(Cl)=C(Nc3ccccc3O)C2=O)cc1 | -27.8% | ? | 28.2µM* | 11.9µM* | 44.7µM* | /
O=C(Cn1c(=O)n(CCc2ccccc2)c(=O)c2cccnc21)Nc1ccc(F)cc1 | -5.4% | 4.7% | 30.0% | / | -16.4% | /
Nc1c(C(=O)N2CCOCC2)sc(=S)n1-c1ccccc1 | 50.1µM* | -9.5% | -42.7% | 10.6µM* | ? | -7.4%
COc1ccc(-c2onc(C)c2C)cc1S(=O)(=O)N(C)Cc1ccco1 | 21.1% | -19.4% | 7.8% | / | -23.1% | /
CC(/C=C1\SC(=S)N(c2ccc(C(=O)O)cc2)C1=O)=C\c1ccccc1 | 89.1µM* | 22.4µM* | ? | 23.8µM* | 44.7µM* | /
Oc1c(Cl)cc(Cl)cc1C=Nc1ccc(N2CCOCC2)cc1 | 44.7µM* | -21.4% | 32.3% | 13.5% | -2.7% | /
CC1(C)CN(c2ccc(Br)cc2Br)C1=O | 1.3% | 3.0% | 67.9% | -5.5% | 26.1% | 12.2%
Cc1ccc(Cl)cc1-n1ncc2c(N3CCN(Cc4ccccc4)CC3)ncnc21 | -9.9% | -6.2% | 42.4% | / | -22.3% | /
Cc1cccc(C2NC(=O)c3c(sc(C)c3C)N2)c1O (stereo not drawn) | -1.6% | -10.0% | 16.0% | -20.6% | -14.5% | -13.6%
COc1ccccc1OCC(=O)Nc1ccc2c(c1)OCO2 | ? | 50.1µM* | -7.8% | -14.4% | ? | /
CC(=NNC(=S)N1CC2CCC(CC2)C1)c1ccccn1 | / | / | / | 0.0% | / | /
Cc1ccc(S(=O)(=O)/N=C(\Sc2ccccc2)c2ccccc2)cc1 | ? | 17.0% | 46.1% | ? | 7.9% | 13.5%
O=S(=O)(Nc1cccc2ccccc12)c1ccc2ccccc2c1 | ? | / | ? | / | 79.4µM* | /
CSc1nccn1C(=O)c1ccccc1[N+](=O)[O-] | ? | -30.5% | 9.9% | ? | 35.5µM* | /
CCOc1cc(/C=C(\C#N)C(=O)Nc2cccc(C(=O)O)c2)ccc1OCc1ccc(Br)cc1 | -6.7% | 56.2µM* | ? | 0.0% | ? | /
COC(=O)C1(C(=O)OC)C/C=C\C/C=C\c2ccccc2[C@@H]1C[N+](=O)[O-] | -0.9% | / | / | / | / | /
Cc1ccc(OCC(O)CN2CCOCC2)c(C)c1 (stereo not drawn) | 4.5% | -35.5% | 0.6% | -6.5% | 89.1µM* | 9.2%
COc1ccc(CCNC(=O)c2cc(Nc3ccccc3)nc3ccccc23)cc1OC | 8.7% | 6.4% | 48.9% | / | -17.9% | /
Cc1ccc(-c2ccc(/C=C3\SC(N4CCOCC4)=NC3=O)o2)cc1 | -2.4% | / | -28.8% | -20.5% | -15.8%[11.4 µM] | /
Cc1ccc(C(C)C)c(OCCNS(C)(=O)=O)c1 | -11.3% | 1.6% | 24.5% | 0.0% | -7.8% | /
SMILES | VDR inhibitor | BAZ2B inh | HP1b chromo inh | PLK1 PBD inh | JMJD2A Tudor inh | L3MBTL1 inh
O=C(CSc1nccn1Cc1ccc(F)cc1)Nc1nc2ccccc2s1 | 4.3% | ? | -17.8%[57 µM] | / | ? | /
COCCNC(=O)/C(C#N)=C/c1ccc(OC(=O)c2cccs2)c(OC)c1 | 70.8µM* | / | 25.7% | -15.3% | -19.6% | -1.2%
Cc1ccc(Nc2nnns2)cc1C | 44.7µM* | 0.2% | ? | 26.7µM* | ? | 6.7%
COc1ccc(-c2c(C3C4C=CCCC4(C)C(=O)N3Cc3ccccc3)ccc3ccccc23)cc1OC (stereo not drawn) | -25.3% | / | 22.3% | / | ? | /
COc1ccc(-c2nn3c(-c4ccccn4)nnc3s2)cc1OC | 2.2% | 44.7µM* | 16.3% | -6.2% | ? | -0.3%
CCOc1ccccc1NC(=S)N1CCN(c2cccc(OC)c2)CC1 | -11.2% | ? | 14.0% | 1.7% | -29.9% | -6.2%
COC(=O)c1scc(-c2ccc(C)cc2)c1S(=O)(=O)Nc1ccc(N(C)C)cc1 | 18.4% | 8.91µM* | ? | / | ? | /
Cc1c(Cl)cccc1NC(=S)NCc1cccn1C | ? | ? | ? | 16.8µM* | ? | -3.8%
COc1ccccc1Nc1ccc(NC(=O)c2cccc([N+](=O)[O-])c2C)cc1 | -24.9% | 10µM* | ? | -11.5% | 12.6µM* | /
Cc1cc(C)c2c(=O)[nH]c(SCC(=O)Nc3cccc(S(=O)(=O)N(C)C)c3)nc2n1 | -11.3% | 8.2% | 30.4% | -5.5% | -11.6% | 3.7%
CCN(CC(=O)Nc1ccc(N2CCOCC2)cc1)CC(=O)NC(C)(C)C | 4.0% | -8.8% | 30.0% | -2.9% | 4.2% | 1.9%
CC1CCc2[nH]nc(C(=O)O)c2C1 (stereo not drawn) | -18.5% | ? | 12.6% | 2.1% | 31.6µM* | 1.1%
O=[N+]([O-])/C=C/c1c(OCc2ccccc2)ccc2ccccc12 | / | -24.7% | / | / | / | /
CC(=O)c1ccc(N=Nc2c(C)[nH]n(-c3ccccc3)c2=O)cc1 | -18.1% | 31.6µM* | ? | -7.3% | ? | -23.1%
[N-]=C=C1C(=S)NC(=O)[C@H]([n+]2ccccc2)[C@H]1c1ccc(Cl)cc1 | 44.7µM* | ? | -0.2% | 26.7µM* | -33.1% | 27.1%
O=C(Nc1ccccc1OCc1cc(=O)n2ccccc2n1)Nc1ccccc1C(F)(F)F | 12.6% | 7.2% | 24.1%[57 µM] | / | -10.7% | /
CCOc1cccc(CC(=O)N2CCc3c([nH]c4ccc(OC)cc34)C2c2ccc(F)cc2)c1OCC (stereo not drawn) | 2.0% | ? | -6.9% | / | ? | /
Clc1cccc(-c2ccc(-c3nc4ccccn4c3NCc3ccccc3)cc2)c1 | -22.4% | / | -7.1% | -8.4% | ? | ?
COc1ccc(C(=O)NCC(=O)O)cc1 | 6.8% | -4.6% | 18.3% | 1.6% | -26.2% | /
Cc1ccccc1Oc1nc2ccccn2c(=O)c1/C=C(\C#N)C(=O)Nc1c(C)n(C)n(-c2ccccc2)c1=O | ? | -9.0% | 11.4% | -5.7% | -3.5% | 1.5%
CCOC(=O)c1ccccc1NC(=O)CSc1ncc2c(n1)-c1ccccc1N(CC)S2(=O)=O | 7.3% | 0.7% | 43.3% | / | 6.8% | /
Cc1nc(C#N)c(N/N=C/c2c(F)cccc2Cl)o1 | 79.4µM* | -26.9% | 35.4% | -9.7% | -23.4% | -2.4%
